Several values for one entry are separate records, joined by “and”; a condition that tells them apart may be missing. Equal values may be shown once. Compounds without any hit were thinned out: in the full panel of roughly 79,000, 15% have a hit. Values without a mark were called inactive. Activity calls are given as the source filed them. Rule as the data show it: active = growth inhibition above about 70%; inactive = the rest.
Test: NCI Yeast Anticancer Drug Screen. Data for the cln2 rad14 strain (AID 165);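 also: 0% = growth equal to vehicle treated cultures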
Settings: S. cerevisiae cln2 rad14 strain, at 5.0 µM (retest, dose inferred, filed as 0.5), hits give high values
Method in brief: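 Relative to vehicle controls, growth inhibition of compound-treated cln2 rad14 yeast was recorded.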
For `COc1ccc(C2c3cc4c(cc3OC(O)(CO)C2C(=O)O)OCO4)cc1` (stereo unspecified) (tested in a mixture with another compound), the growth inhibition was -6%. Compound `CCCCCC(/C=N/Nc1nc(C)cc(=O)[nH]1)=C\c1ccccc1` has a growth inhibition of 3%. `CC(c1ccc2cccc(F)c2c1)c1ccccc1C(=O)O` (stereo unspecified) gave a growth inhibition of 1%. For `CC1=NN(c2ccccc2)C(=O)C1N=Nc1cc(Cl)cc(S(=O)(=O)O)c1O` (stereo unspecified), the growth inhibition was 21%. With `O=C(O)CC(NC(=O)CP(=O)(O)O)C(=O)O.[NH-]C1CCCCC1[NH-].[Pt+2]` (stereo unspecified) the growth inhibition was 22%. In the case of `COc1ccc(-c2nc3c(C(=O)NCCN(C)C)cccc3c3ccccc23)cc1`, the growth inhibition is reported as 3%. In the case of `C[C@]12CCC(=O)C=C1CC[C@@H]1[C@@H]2[C@@H](O)C[C@@]2(C)[C@H]1CC[C@]2(O)C(=O)COC(=O)CCC1CCCC1`, the growth inhibition is reported as 49%. In the case of `CCc1cccc(C)c1N1C(=O)C(=O)C(c2nc3ccccc3o2)/C(=N\NS(=O)(=O)c2ccc(C)cc2)C1=O` (stereo unspecified), the growth inhibition is reported as 8%. In the case of `O=C(CC(=O)c1ccccc1)CC(=O)c1cccc(Cl)c1`, the growth inhibition is reported as -9%. Work on `O=C1/C(=C/c2cccc(Br)c2)CCc2ccccc21` yielded a growth inhibition of -5%. In the case of `CC1(C)c2ccccc2Cc2cc3ccccc3nc21`, the growth inhibition is reported as 1%. Compound `CN(C)Cc1ccc2[nH]c3c(c2c1)CCCC3` has a growth inhibition of 0%. `C=C1C(=O)O[C@@H]2C[C@@]3(C)CCC[C@H](C)C3=C[C@H]12` showed a growth inhibition of 6%. For `O=C1C=CC(=O)c2c1cc1ccccc1c2O`, the growth inhibition was 6%. Work on `Cc1c(CNc2ccc(Cl)c(Cl)c2Cl)cnc2nc(N)nc(N)c12` yielded a growth inhibition of 34%. In the case of `Oc1cc(F)cc2cccnc12`, the growth inhibition is reported as 88% (active). Compound `O=C(c1ccccc1)C(Br)CCCC(Br)C(=O)c1ccccc1` (stereo unspecified) has a growth inhibition of 15%.

Same assay, conditions: S. cerevisiae cln2 rad14 strain, at 50.0 µM (retest, dose inferred, filed as 5.0), hits give high values
In the case of `COc1ccc(C2c3cc4c(cc3OC(O)(CO)C2C(=O)O)OCO4)cc1` (stereo unspecified) (tested in a mixture with another compound), the growth inhibition is reported as 90% (active). Work on `CCCCCC(/C=N/Nc1nc(C)cc(=O)[nH]1)=C\c1ccccc1` yielded a growth inhibition of 39%. In the case of `CC(c1ccc2cccc(F)c2c1)c1ccccc1C(=O)O` (stereo unspecified), the growth inhibition is reported as 98% (active). With `CCN(CC)CC(O)c1ccnc2c(O)cccc12` (stereo unspecified) the growth inhibition was 32%. In the case of `CC1=NN(c2ccccc2)C(=O)C1N=Nc1cc(Cl)cc(S(=O)(=O)O)c1O` (stereo unspecified), the growth inhibition is reported as 30%. Compound `O=C(O)CC(NC(=O)CP(=O)(O)O)C(=O)O.[NH-]C1CCCCC1[NH-].[Pt+2]` (stereo unspecified) has a growth inhibition of 16%. Work on `COc1ccc(-c2nc3c(C(=O)NCCN(C)C)cccc3c3ccccc23)cc1` yielded a growth inhibition of 37%. With `C[C@]12CCC(=O)C=C1CC[C@@H]1[C@@H]2[C@@H](O)C[C@@]2(C)[C@H]1CC[C@]2(O)C(=O)COC(=O)CCC1CCCC1` the growth inhibition was 96% (active). For `CCc1cccc(C)c1N1C(=O)C(=O)C(c2nc3ccccc3o2)/C(=N\NS(=O)(=O)c2ccc(C)cc2)C1=O` (stereo unspecified), the growth inhibition was -2%. For `O=C(CC(=O)c1ccccc1)CC(=O)c1cccc(Cl)c1`, the growth inhibition was 77% (active). Work on `O=C1/C(=C/c2cccc(Br)c2)CCc2ccccc21` yielded a growth inhibition of 16%. For `CC1(C)c2ccccc2Cc2cc3ccccc3nc21`, the growth inhibition was 95% (active). In the case of `CN(C)Cc1ccc2[nH]c3c(c2c1)CCCC3`, the growth inhibition is reported as 72% (active). For `C=C1C(=O)O[C@@H]2C[C@@]3(C)CCC[C@H](C)C3=C[C@H]12`, the growth inhibition was 64%. For `O=C1C=CC(=O)c2c1cc1ccccc1c2O`, the growth inhibition was 44%. `Cc1c(CNc2ccc(Cl)c(Cl)c2Cl)cnc2nc(N)nc(N)c12` gave a growth inhibition of 60%. For `Oc1cc(F)cc2cccnc12`, the growth inhibition was 100% (active). Work on `O=C(c1ccccc1)C(Br)CCCC(Br)C(=O)c1ccccc1` (stereo unspecified) yielded a growth inhibition of 32%.

Same assay, conditions: S. cerevisiae cln2 rad14 strain, at 50.0 µM, hits give high values
Work on `COc1ccc(C2c3cc4c(cc3OC(O)(CO)C2C(=O)O)OCO4)cc1` (stereo unspecified) (tested in a mixture with another compound) yielded a growth inhibition of 37%. With `CC(=O)OC1COC(SC(=N)N)C(OC(C)=O)C1OC(C)=O` (stereo unspecified) the growth inhibition was 19.6% and -30.5% and -41.8%. `CCCCCC(/C=N/Nc1nc(C)cc(=O)[nH]1)=C\c1ccccc1` showed a growth inhibition of 44.1%. For `NCC(=O)NC(CO)C(=O)O` (stereo unspecified), the growth inhibition was -34.1% and -5.75% and -10.1%. For `CC(c1ccc2cccc(F)c2c1)c1ccccc1C(=O)O` (stereo unspecified), the growth inhibition was 97.5% (active). With `OC(c1ccccc1)C(O)c1ccccc1` (stereo unspecified) the growth inhibition was -9.15% and -19.2% and 9.15%. For `CCN(CC)CC(O)c1ccnc2c(O)cccc12` (stereo unspecified), the growth inhibition was 11.9%. In the case of `Nc1ccc(S(=O)(=O)O)c2ccccc12`, the growth inhibition is reported as 6.25% and -52.1% and -17.6%. For `CC1=NN(c2ccccc2)C(=O)C1N=Nc1cc(Cl)cc(S(=O)(=O)O)c1O` (stereo unspecified), the growth inhibition was 29.7%. `O=C(O)CC(NC(=O)CP(=O)(O)O)C(=O)O.[NH-]C1CCCCC1[NH-].[Pt+2]` (stereo unspecified) showed a growth inhibition of 20.8%. For `COc1ccc(-c2nc3c(C(=O)NCCN(C)C)cccc3c3ccccc23)cc1`, the growth inhibition was 0.85%. In the case of `C[C@]12CCC(=O)C=C1CC[C@@H]1[C@@H]2[C@@H](O)C[C@@]2(C)[C@H]1CC[C@]2(O)C(=O)COC(=O)CCC1CCCC1`, the growth inhibition is reported as 82.7% (active). With `COC1OC2COC(c3ccccc3)OC2C(O)C1O` (stereo unspecified) the growth inhibition was -29.2% and -46% and -45.3%. With `CCc1cccc(C)c1N1C(=O)C(=O)C(c2nc3ccccc3o2)/C(=N\NS(=O)(=O)c2ccc(C)cc2)C1=O` (stereo unspecified) the growth inhibition was 36%. `O=C(CC(=O)c1ccccc1)CC(=O)c1cccc(Cl)c1` gave a growth inhibition of 18.4%. For `CSc1ccccc1C(=O)O`, the growth inhibition was -32.9% and -15.8% and 17.3%. Compound `O=C1/C(=C/c2cccc(Br)c2)CCc2ccccc21` has a growth inhibition of 22.4%. `CC1(C)c2ccccc2Cc2cc3ccccc3nc21` showed a growth inhibition of 25.2%. For `Cc1ccc(S(=O)(=O)OCC(O)C(O)COS(=O)(=O)c2ccc(C)cc2)cc1` (stereo unspecified), the growth inhibition was 11.1% and -21.9% and -13.5%. `CN(C)Cc1ccc2[nH]c3c(c2c1)CCCC3` gave a growth inhibition of 21.2%. For `C=C1C(=O)O[C@@H]2C[C@@]3(C)CCC[C@H](C)C3=C[C@H]12`, the growth inhibition was 41.5%. Compound `O=C1C=CC(=O)c2c1cc1ccccc1c2O` has a growth inhibition of 27.4%. For `Cc1c(CNc2ccc(Cl)c(Cl)c2Cl)cnc2nc(N)nc(N)c12`, the growth inhibition was 43.4%. In the case of `Oc1cc(F)cc2cccnc12`, the growth inhibition is reported as 92.5% (active). In the case of `OCC(O)C(O)C(O)C(O)CNCC(O)C(O)C(O)C(O)CO` (stereo unspecified), the growth inhibition is reported as -6.2% and -7.7% and -3.1%. Compound `O=C(c1ccccc1)C(Br)CCCC(Br)C(=O)c1ccccc1` (stereo unspecified) has a growth inhibition of 67.2%.

Reference: PubChem BioAssay (NCI)
